NS1 function inh – qHTS Assay for Inhibitors of Influenza NS1 Protein Function. Potency, µM (highest dose often 46.1 µM). hit rate 0.4% among 270,000. AID 2326, 2010; calls by dose curve; note: actives are rising curves; nearly all actives have a fitted effect of over 50% in size
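In this qHTS, NS1 from influenza A is expressed in budding yeast, where it slows growth. Cells are switched from glucose to 2% galactose medium (pH 6.0, -URA), treated with compound, and growth recovery is read at OD600.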
Pf growth 48h – Primary qHTS for delayed death inhibitors of the malarial parasite plastid, 48 hour incubation; P. falciparum luciferase growth in erythrocytes, 48 h; AID 504832, 2011; Potency, µM (top dose mostly 28.7 µM), hits mostly inhibitors; hit rate 5.9% among 310,000
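In quantitative HTS format, infected erythrocytes bearing luciferase-reporter parasites were treated for a single generation at 37 C. Luminescence after adding detection reagent served as the growth measure.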
SARS PLpro yeast – qHTS of Yeast-based Assay for SARS-CoV PLP. S. cerevisiae expressing SARS-CoV PLpro, growth rescue. Potency, µM (doses to about 32.9 µM), most hits filed as activators. hit rate 0.19% among 330,000; calls by dose curve; note: nearly all actives have a fitted effect of over 55% in size
Pf growth 96h – Primary qHTS for delayed death inhibitors of the malarial parasite plastid, 96 hour incubation; P. falciparum luciferase reporter growth, 96 h; Potency, µM (series often up to 28.7 µM), hits mostly inhibitors; hit rate 6.9% among 320,000; AID 504834, 2011
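Compounds incubated with erythrocytes infected by luciferase-expressing P. falciparum (2% hematocrit, 0.05% parasitemia final) for 96 hours, 37 C in 5% CO2. Growth inhibition scored as decreased luciferase luminescence.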
A number is an active result; 0 = inactive; ? = inconclusive; - = no result shown. An excerpt weighted towards active compounds, which were near 10% of everything screened. Unless noted, calls come from the whole dose curve; as a rule, active = well fitted inhibition curve with a large enough effect; inconclusive = small, poorly fitted or top-dose-only effect, or another doubt; inactive = no such curve, though single readings can be large or run the other way.

SMILES	NS1 function inh	Pf growth 48h	SARS PLpro yeast	Pf growth 96h
COc1ccc(-c2cc(C(F)(F)F)nc(N3CCN(C)CC3)n2)cc1OC	0	?	0	5.2µM
CCOC(=O)c1ccc(NC(=O)NCc2cccnc2)cc1	0	0	0	?
CC(=O)Nc1ccc(/C(C)=N\NC(=O)c2ccc(-c3ccccc3)cc2)cc1	0	0.66µM	0	?
Cc1ccc(OCc2nnc(SCc3cc(=O)[nH]c4ccccc34)n2-c2ccccc2)cc1	0	?	0	5.9µM
O=C(CCc1ccccc1)NC(c1cccs1)c1cc(Cl)c2cccnc2c1O (stereo not drawn)	0	0.41µM	0	0
COC(=O)CCCC1=CC2=C(c3ccccc3)C(=O)C(C)(OC(=O)C3CCCC3)C(=O)C2=CN1CCCCO (stereo not drawn)	0	?	0	?
COCCN(CC1CCCN(C2Cc3ccccc3C2)C1)C(=O)CCC(N)=O (stereo not drawn)	0	?	0	0
O=C(NCc1ccccc1F)C1CCCN1S(=O)(=O)c1ccc(Cl)cc1 (stereo not drawn)	0	0	0	0
CC1CCN(C(=O)Cn2nnc(-c3ccc([N+](=O)[O-])cc3)n2)CC1	0	0	0	15µM
COc1ccc(C(CNC(=O)COc2ccccc2)N2CCCCC2)cc1 (stereo not drawn)	-	?	0	14.7µM
CCCn1nc(C(=O)N2CCc3ccccc32)c2ccccc2c1=O	-	?	0	?
Cc1ccc(-n2ncc3c(=O)n(CC(=O)N(C(C)C)C(C)C)cnc32)cc1	0	0	0	13µM
COc1cccc(C2C3=C(N=c4s/c(=C\c5ccc(O)cc5)c(=O)n42)c2ccccc2CC3)c1OC (stereo not drawn)	0	?	0	13.1µM
COC(=O)c1ccc(OC(=O)c2ccc(OCc3c(C)noc3C)c(OC)c2)cc1	0	0	0	10.4µM
CC(NCC(=O)Nc1cc(S(=O)(=O)N2CCOCC2)ccc1N1CCOCC1)c1ccco1 (stereo not drawn)	-	?	0	5.9µM
C=CCc1c(C)nc(SCc2ccccc2)[nH]c1=O	0	0	0	0
O=C(CN1C(=O)NC2(CCCCC2)C1=O)Oc1ccc2ccc(=O)oc2c1	-	0	0	0
CCOC(=O)C1=C(CSc2nc(C)ccc2C#N)OC(N)=C(C#N)C1c1cccc(OC)c1OC (stereo not drawn)	0	0	0	6.6µM
OC1(c2cccc(C(F)(F)F)c2)CCNCC1	0	0	0	13µM
Cc1cccc(C)c1NC(=S)NCCc1ccc(O)c(O)c1	-	10.4µM	0	0
Clc1ccc(-c2csc(N/N=C/c3cccnc3)n2)c(Cl)c1	0	10µM	0	4.7µM
CCC1CN(C(=O)N2CCC(C(=O)NCc3ccco3)CC2)c2ccccc2O1 (stereo not drawn)	0	0	0	12µM
COc1ccc([C@@H]2[C@@H]3C(=O)N(C(C)(C)C)C(=O)[C@@H]3[C@]3(Cc4ccc(Cl)cc4)C(=O)N(c4ccc(C)cc4)C(=O)N23)cc1	-	13µM	0	6.6µM
CN1C(=O)CSC1=Nc1cccc(Cl)c1	0	0	0	0
CC(C)=CCC/C(C)=C/CC/C(C)=C/CC/C(C)=C/CC1=C(C)C(=O)c2ccccc2C1=O	0	12µM	0	5.2µM
SMILES	NS1 function inh	Pf growth 48h	SARS PLpro yeast	Pf growth 96h
CCC(C)c1ccc(NC(=S)N2CCN(S(C)(=O)=O)CC2)cc1 (stereo not drawn)	0	?	0	0
COc1ccc(NS(=O)(=O)c2cccc3cccnc23)cc1Cl	0	?	0	0.93µM
O=C(NCc1ccccc1CN1CCCC1)c1cccc(N2CCCC2=O)c1	-	?	0	4.1µM
Cc1cc(C(=O)COC(=O)Cn2cnc3c2c(=O)n(C)c(=O)n3C)c(C)n1C	0	0	0	0
N#Cc1ccc(CSc2nnc(COc3ccccc3)n2-c2ccccc2)cc1	0	-	0	?
CCn1cc(CN2CCCC(CNC(=O)COc3ccccc3OC)C2)c(C)n1 (stereo not drawn)	0	?	0	?
Cc1cccc2sc(NNC(=O)c3ccc(S(=O)(=O)N4CCCC(C)C4)cc3)nc12 (stereo not drawn)	0	0	8.9µM	0
CCC(=O)N1CCc2cc(S(=O)(=O)N3CCN(c4cc(C)ccc4C)CC3)ccc21	0	0	0	10.4µM
Clc1ccc(CSc2nnc(-c3ccncc3)s2)cc1	0	?	0	0
COC(=O)c1sc2nc(CN3CCOCC3)nc(N3CCOCC3)c2c1C	0	10µM	0	0
CCC(C)(C)NC(=O)C(c1ccncc1)N(Cc1ccc(C)cc1)C(=O)c1csnn1 (stereo not drawn)	0	0	0	4.7µM
NC(=O)CNC(=O)C1CCN(S(=O)(=O)c2ccc(-n3cnnn3)cc2)CC1	0	0	0	0
COc1cccc2cc(C(=O)CS(=O)(=O)c3ccc(C)cc3)c(=O)oc12	0	0	0	4.7µM
CCC1CN(C(=O)N2CCC(C(=O)Nc3ccccc3OC)CC2)c2ccccc2O1 (stereo not drawn)	0	?	?	?
O=C(N/N=C\c1cccc(O)c1)c1ccncc1	0	-	-	-
Cc1cc(C)c2nc(NNC(=O)c3ccc(S(=O)(=O)N4CCCCC4)cc3)sc2c1	0	?	?	4.7µM
CC1CCCCC1NC(=O)CSc1nnnn1C (stereo not drawn)	-	0	0	0
COc1ccc([C@@H]2[C@@H]3C(=O)N(C(C)(C)C)C(=O)[C@@H]3[C@]3(Cc4ccc(Cl)cc4)C(=O)N(c4cccc(C)c4)C(=O)N23)cc1	0	?	0	8.3µM
Cc1ccc(OCc2nnc(SCC(=O)Nc3cccc4ccccc34)n2-c2ccccc2)cc1	?	?	0	13µM
COCCCNCCCOc1ccc(C(C)(C)c2ccccc2)cc1	0	?	0	0
CCOC(=O)C1CCCN(S(=O)(=O)c2c(C(=O)N3CCCCC3)c(C)n(C)c2C)C1 (stereo not drawn)	0	0	0	0
COc1ccc(Nc2nc(Nc3ccc(OC)cc3)nc(-n3[nH]c(=O)c(C)c3C)n2)cc1	0	2.62µM	0	-
CNC(=O)C1CC(=O)N(c2ccc(OCC(=O)Nc3ccc(OC)cc3)cc2)C1 (stereo not drawn)	-	0	0	?
Cc1ccc(-n2nc3c(N4CCC(C(=O)N5CCN(C)CC5)CC4)nnc(C)c3c2C)cc1	0	?	0	?
Nn1c(SCC(=O)Nc2nccs2)nnc1-c1cccnc1	-	0	0	0
OCCN1CCN(CCCN2c3ccccc3Sc3ccc(C(F)(F)F)cc32)CC1	0	5.2µM	0	1.9µM
CCC(=O)c1cc(F)c(N2CCN(S(=O)(=O)c3ccc(C)cc3)CC2)cc1C	0	?	0	10.4µM
CC(=O)c1ccc(N2CCN(C(=S)Nc3cc(C)ccc3C)CC2)cc1	0	10µM	0	?
COc1cccc(C2N(c3ccc(Cl)cc3)C(=O)C3CCCN32)c1 (stereo not drawn)	0	0	0	5.22µM
COc1ccc2nc3c(cc2c1)c(NC(=O)CC(C)C)nn3CC(C)C	0	5.2µM	0	?

Screens: PubChem BioAssay, National Center for Advancing Translational Sciences (NCATS)
